In the library only some 1.6% were active in any assay of this set; here they are far more common.
KCNQ2 block – inhibitors of rat KCNQ2 potassium channel. O88943. CHO-K1 KCNQ2, FluxOR thallium flux, 20 min; active compounds read low. B-score at 10 µM. 310,000 tested, 1.1% active. AID 2156;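 active means fluorescence ratio B-score at most minus 3 library SDs, with starting brightness B-score within 2 library SDs, cut at about -5.5 in these data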
KCNQ2 pot – KCNQ2 (rat) channel potentiation; CHO-K1 KCNQ2, FluxOR thallium flux fluorescence; active compounds read high; B-score at 10 µM; 310,000 tested, 0.54% active; AID 2239;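 active means fluorescence ratio B-score at least 3 SD of library B-scores, with initial fluorescence B-score within 3 of them, cut at about 5.3 in these data; same plate scores as AID 2156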;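 further: B-score of peak minus minimum over baseline fluorescence ratio after K+ and Tl+ stimulus; positive B-score means potentiation of KCNQ2 with more thallium influx and brighter signal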
Kir21 confirm – confirmation of mouse Kir2.1 potassium channel inhibitors | shares compounds with KCNQ2 pot | Kir2.1-expressing cells, FluxOR thallium flux fluorescence; active compounds read low | Tl flux remaining, % of negative control (active compounds read low), % at 10 µM | 2,300 tested, 41% active;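 active means Primary-screen hit whose thallium flux fell at least 3 control SD below untreated wells in both duplicates, with normal baseline fluorescence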;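 further: 0% = blank wells without stimulus and 100% = stimulated no-compound controls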
Target sequence (P35561 whole entry, looked up): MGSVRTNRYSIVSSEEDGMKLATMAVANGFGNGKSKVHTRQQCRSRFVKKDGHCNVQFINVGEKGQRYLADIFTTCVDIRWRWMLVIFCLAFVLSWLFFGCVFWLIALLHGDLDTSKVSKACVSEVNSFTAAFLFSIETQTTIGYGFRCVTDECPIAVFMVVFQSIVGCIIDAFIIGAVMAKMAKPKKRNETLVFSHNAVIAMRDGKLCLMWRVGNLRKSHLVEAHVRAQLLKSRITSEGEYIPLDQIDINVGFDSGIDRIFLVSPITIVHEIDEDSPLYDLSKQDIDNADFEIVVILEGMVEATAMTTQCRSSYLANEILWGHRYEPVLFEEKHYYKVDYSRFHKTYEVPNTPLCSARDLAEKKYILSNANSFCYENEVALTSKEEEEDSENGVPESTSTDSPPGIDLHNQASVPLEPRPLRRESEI
HEK293 Tl flux – alters thallium flux in parental HEK293 cells, Kir2.1 counter-screen. shares compounds with KCNQ2 pot. FluxOR thallium flux fluorescence; 0% = unstimulated blank wells. FluxOR signal as % of negative control (100 = no effect), % at 10 µM. 2,300 tested, 19% active;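 active means dye signal at least 3 control SD above or below untreated wells in both duplicates, raw fluorescence within 3, either direction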;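 further: percent is based on the flux ratio of peak minus minimum fluorescence over baseline F0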
CHO-K1 Tl ctr – counter-screen for KCNQ2 potentiators: effect in parental CHO-K1 cells; shares compounds with KCNQ2 pot; AID 2282; 1,200 tested, 43% active; FluxOR thallium flux fluorescence; zero = vehicle mean+3SD, 100% = vehicle-minus-blank window; activity increase over 3SD of controls, % at 10 µM;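 active means signal rise of at least 3 SD above the untreated control mean, in both duplicate wells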;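 further: counter screen of KCNQ2 potentiator hits so any rise reflects channel-independent effects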
KCNQ1 sel pot – selectivity of KCNQ2 potentiators: effect on human KCNQ1; activation over 3SD threshold, % at 10 µM; AID 2283; shares compounds with KCNQ2 pot; CHO KCNQ1 stable, FluxOR thallium flux fluorescence; beyond 3SD, as % of vehicle-control signal; 1,200 tested, 28% active;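 active means fluorescence ratio rise of at least 3 SD of vehicle wells above their mean, in both replicate wells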;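 further: 0% = vehicle mean plus 3 SD and 100% = vehicle minus unstimulated blank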
KCNQ2 pot conf – rat KCNQ2 channel potentiator confirmation. shares compounds with KCNQ2 pot. CHO-KCNQ2 cells, FluxOR thallium flux fluorescence. potentiation, less the hit threshold, % at 10 µM. 1,200 tested, 68% active;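 active means fluorescence ratio rising 3 SD or more over the vehicle control mean in both replicates, plus primary screen hit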;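 further: peak minus minimum thallium fluorescence divided by baseline after K/Tl stimulus; 0% = vehicle mean plus 3 SD and 100% = vehicle minus unstimulated blank difference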
Kir21 spec – selectivity of KCNQ2 potentiators: effect on mouse Kir2.1 | HEK293 Kir2.1, FluxOR thallium flux fluorescence | shares compounds with KCNQ2 pot | activity over 3SD threshold, % at 10 µM | 1,200 tested, 2% active;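 active means fluorescence ratio rise of at least 3 SD above the vehicle-control mean, seen in both replicates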;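 further: 0% = vehicle mean plus 3 SD and 100% = vehicle minus no-stimulus blank window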
KCNQ2 W236L pot – rat KCNQ2 W236L mutant potentiation by KCNQ2 potentiators; shares compounds with KCNQ2 pot; CHO KCNQ2-W236L, automated patch clamp current; current increase over 3SD of negative controls (%), active compounds read high, % at 25 µM; 940 tested, 10% active; AID 2558;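 active means current increase at least 3 SD of the untreated controls above them in both duplicate recordings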
Numbers without * were called inactive; i = inactive; / = no result given.

SMILES	KCNQ2 block	KCNQ2 pot	Kir21 confirm	HEK293 Tl flux	others
Cc1ccc(C(=O)CC(=O)c2ccccc2)cc1	i	1.3	/	/
[O-][n+]1c2c(c3c4non(O)c4ccc31)CCCC2	i	/	/	/
Cc1ccc2nc(CCc3nc4ccc(C)cc4[nH]3)[nH]c2c1	i	/	/	/
O=C(Nc1cccnc1)C(Cc1ccccc1)n1cccc1 (stereo not given)	i	0.5	/	/
O=C(CCCN1CCC(O)(c2ccc(Cl)cc2)CC1)c1ccc(F)cc1	i	/	34%*	i
Cc1ccc(C(=O)C(OC(=O)CN2C(=O)c3ccccc3C2=O)c2ccccc2)cc1C (stereo not given)	i	7.5*	i	i	CHO-K1 Tl ctr=-19;KCNQ1 sel pot=-18;KCNQ2 pot conf=-2;Kir21 spec=-20;KCNQ2 W236L pot=i
CC1CCCC(n2c(=S)[nH]c3ccccc3c2=O)C1C (stereo not given)	i	11*	i	i	CHO-K1 Tl ctr=-15;KCNQ1 sel pot=-19;KCNQ2 pot conf=6.8*;Kir21 spec=-27;KCNQ2 W236L pot=i
Cc1ccc(C(=O)OC2OC(=O)C(Cl)=C2N2CCOCC2)cc1 (stereo not given)	i	1.8	/	/
Cc1ccccc1OCC(=O)Nc1ccccc1N1CCOCC1	-6.5*	-6.5	50%*	i
CSCCC(=O)N1CCC(n2nccc2NC(=O)CCCc2ccccc2)CC1	i	0.56	/	/
Cc1cc(N=Cc2cc(Br)ccc2O)no1	i	9.1*	i	i	CHO-K1 Tl ctr=-18;KCNQ1 sel pot=-7;KCNQ2 pot conf=0.8*;Kir21 spec=-22;KCNQ2 W236L pot=i
O=C(NCCS(=O)(=O)N1CCC2(CC1)OCCO2)c1ccc(F)cc1	i	0.46	/	/
COc1ccc(-n2c3c(cc(C(=O)NCC(=O)c4ccccc4)c2=O)C(=O)CC(C)(C)C3)cc1	i	0.58	/	/
COc1ccccc1-c1cc(C(F)(F)F)nc(N2CCCC2)n1	i	0.01	/	/
Cc1c(NC(=O)C(C)OC(=O)C23CC4CC(CC(Br)(C4)C2)C3)c(=O)n(-c2ccccc2)n1C (stereo not given)	i	/	/	/
CCc1ccc(OCC(=O)Nc2ccncc2)c(Br)c1	i	3.2	/	/
CCCNC(=O)c1ccccc1SCc1c(C)noc1C	i	1.8	/	/
COc1cc(OC)cc(C(=O)OCCCOC(=O)c2cc(OC)cc(OC)c2)c1	i	/	/	/
COCCn1c(-c2ccc(Br)cc2)nc2oc3cc(OC)ccc3c(=O)c2c1=O	i	/	/	/
CCN(CC)S(=O)(=O)c1ccc(N2CCCCC2)c(NC(=O)C2=COCCO2)c1	i	/	/	/
Cc1ccc(C(=O)N2CCN(c3ccc(F)cc3)CC2)cc1S(=O)(=O)N1CCCCC1	i	/	/	/
Cc1ccc(S(=O)(=O)CCc2ccncc2)cc1	i	0.85	/	/
COc1ccc(C(=O)CSc2nnc(CNC(=O)c3ccco3)n2C)cc1	i	0.64	/	/
Oc1ccc(Nc2nc(N3CCCC3)c3ccccc3n2)cc1	i	/	48%*	i
O=C(N/N=C(\CC(=O)c1cccs1)C(F)(F)F)c1ccncc1	i	0.05	/	/
SMILES	KCNQ2 block	KCNQ2 pot	Kir21 confirm	HEK293 Tl flux	others
C=C(C)CSC1=C(C#N)C(c2ccccc2)CC(=O)N1 (stereo not given)	i	/	/	/
O=C(NC(=S)Nc1nc2ccc(F)cc2s1)c1ccco1	i	13*	i	i	CHO-K1 Tl ctr=-16;KCNQ1 sel pot=-33;KCNQ2 pot conf=26*;Kir21 spec=-33;KCNQ2 W236L pot=i
CCCn1nc(NC(C)=O)c2cc3cccc(C)c3nc21	i	1.6	/	/
CC1CCC(C(C)C)C(OC(=O)COC(=O)c2cc(O)ccc2N)C1 (stereo not given)	i	0.16	/	/
CCCc1nnc(NC(=O)c2nc(S(=O)(=O)Cc3ccc(C)cc3)ncc2Cl)s1	i	10*	/	/	CHO-K1 Tl ctr=-11;KCNQ1 sel pot=-13;KCNQ2 pot conf=55*;Kir21 spec=-68;KCNQ2 W236L pot=25%*
Cc1ccc([N+](=O)[O-])cc1S(=O)(=O)NCC1COc2ccccc2O1 (stereo not given)	i	/	73%*	i
O=C(CSc1nc(C2CC2)nc2c1cnn2-c1ccccc1)Nc1c[nH]c(=O)[nH]c1=O	i	0.98	/	/
COc1ccc(C)cc1Nc1c2c(nc3ccccc13)CCC2	i	0.19	i	i
O=C1CCC(=O)N1Cc1c(Cl)cccc1Cl	i	/	/	/
Cn1cc(S(=O)(=O)N2CCc3ccccc32)cc1C(=O)NC(C)(C)C	i	0.8	/	/
OC(COc1ccc(Cl)cc1)CN1CCC(Cc2ccccc2)CC1 (stereo not given)	i	/	/	/
COc1ccc(C(=O)CC(=O)C(=O)Nc2ccc(Cl)cc2)cc1	i	/	/	/
O=C(CSc1nnc(CNC(=O)c2c(F)cccc2Cl)o1)NCc1ccc(F)cc1	i	0.37	/	/
C=CCOc1c(Br)cc(CNc2ccc(NC(=O)CCC)cc2)cc1OCC	i	18*	i	i	CHO-K1 Tl ctr=-13;KCNQ1 sel pot=80*;KCNQ2 pot conf=32*;Kir21 spec=-33;KCNQ2 W236L pot=i
CCCC(=O)NCc1nc2ccccc2n1CC(=O)c1ccccc1	i	/	/	/
COc1cc(CNCc2ccccn2)ccc1OCc1ccc(Cl)cc1Cl	i	/	26%*	i
CC(C)NC(=O)NC(=O)COC(=O)Cc1c(F)cccc1Cl	i	/	/	/
O=C(Nc1cccc(C(F)(F)F)c1)c1csc(-c2ccncc2)n1	i	0.48	/	/
CCOC(=O)CN(c1cc([N+](=O)[O-])ccc1OC)S(C)(=O)=O	i	1.3	/	/
CN(C)CCCN1c2ccccc2Sc2ccc(C(F)(F)F)cc21	i	/	/	/
COc1ccc(OC)c(C(=O)CSc2nnc(-c3cccs3)n2C)c1	i	0.04	/	/
N#Cc1c(C(F)(F)F)cc(-c2ccc(Cl)cc2)[nH]c1=O	i	6.5*	i	i	CHO-K1 Tl ctr=0.0*;KCNQ1 sel pot=-12;KCNQ2 pot conf=11*;Kir21 spec=-38;KCNQ2 W236L pot=i
COc1cc2c(cc1OC)CN(c1ccc(-c3ccccc3OC)nn1)CC2	i	/	/	/
O=c1cc(-c2ccccc2)cc(-c2ccccc2)n1O	i	6.6*	i	334%*	CHO-K1 Tl ctr=-12;KCNQ1 sel pot=97*;KCNQ2 pot conf=14*;Kir21 spec=-18;KCNQ2 W236L pot=i
COCCn1c(CN2CCN(C(=O)c3ccco3)CC2)nc2c1c(=O)n(C)c(=O)n2C	i	/	/	/
SMILES	KCNQ2 block	KCNQ2 pot	Kir21 confirm	HEK293 Tl flux	others
C=C[C@@]1(C)CC(=O)[C@]2(O)[C@@]3(C)[C@@H](O)CCC(C)(C)[C@@H]3[C@H](O)[C@H](OC(C)=O)[C@@]2(C)O1	i	8.9*	i	i	CHO-K1 Tl ctr=-13;KCNQ1 sel pot=-26;KCNQ2 pot conf=7.1*;Kir21 spec=-37;KCNQ2 W236L pot=2.3%*
COc1cc(NC(=O)Cc2ccccc2)ccc1NC(=O)c1ccccc1	i	1.6	/	/
COc1ccc(Nc2cc(Nc3cc(OC)c(OC)c(OC)c3)ncn2)cc1	i	0.36	/	/
CC(=O)CC(c1ccccc1)S(=O)(=O)c1ccc([N+](=O)[O-])cc1 (stereo not given)	i	1.2	/	/
CCCOP(=O)(c1ccc(N(C)C)cc1)C(O)c1c(Cl)cccc1Cl (stereo not given)	i	0.59	/	/
Oc1c(Br)cc(Br)cc1/C=N/n1c(-c2ccccc2)n[nH]c1=S	i	11*	i	i	CHO-K1 Tl ctr=12*;KCNQ1 sel pot=-10;KCNQ2 pot conf=11*;Kir21 spec=-42;KCNQ2 W236L pot=i

From PubChem BioAssay
